From PubChem BioAssay
Shown are actives, neighbours in structure and some others; about 7.5% of the full set was active somewhere.
HCV inh – blocks hepatitis C virus; Huh7.5.1 HCVcc-Cre infection, luciferase reporter, 44 h; Potency, µM (top dose mostly 41.8 µM), hits mostly inhibitors; hit rate 3.4% among 340,000
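Compounds are dispensed onto cells plated 4 h earlier at 1,000 per well, with HCVcc-Cre virus (about 0.5 moi) added next. Following 44 h of culture, luminescent signal is measured for 15 sec after 15 min with substrate at room temperature.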
FMDV antiviral – blocks foot and mouth disease virus | Potency, µM (series often up to 57.9 µM), actives largely listed as inhibitors | hit rate 1.2% among 410,000 | FMDV antiviral cell-based qHTS; calls by dose curve; tested in HEK293T cells; note: read-out not given here; nearly all actives have a fitted effect of over 45% in size
VACV mCherry inh – inhibitors of vaccinia virus infection (mCherry reporter signal). Potency, µM (highest dose often 36.5 µM), most hits filed as inhibitors. hit rate 0.63% among 310,000. Vaccinia virus mCherry reporter infection, fluorescence; calls by dose curve; tested in A549 cells; note: nearly all actives have a fitted effect of over 35% in size
HCMV inh – blocks human cytomegalovirus replication. HFF cells, HCMV-luciferase reporter, 72 h; active compounds read low. activity change, negative = inhibition, % at 57.5 µM. hit rate 4.5% among 410,000. AID 1259415; in the data active = activity change below about -60%; inconclusive = no clear call, values can overlap the other calls; inactive = above about -39%
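Screen run at 2 compound doses on HFFs infected with reporter HCMV, MOI 1 PFU/cell. Luciferase activity from cell lysates at 72 h post infection gave inhibition relative to buffer-only and Salinomycin wells.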
Giardia FBPA inh – Giardia lamblia aldolase inhibition | A8B2U2 | purified Giardia FBPA | Potency, µM (doses to about 59.6 µM), hits mostly inhibitors | hit rate 0.71% among 290,000 | AID 2451; note: nearly all actives have a fitted effect of over 55% in size
Target sequence (A8B2U2 whole entry, looked up): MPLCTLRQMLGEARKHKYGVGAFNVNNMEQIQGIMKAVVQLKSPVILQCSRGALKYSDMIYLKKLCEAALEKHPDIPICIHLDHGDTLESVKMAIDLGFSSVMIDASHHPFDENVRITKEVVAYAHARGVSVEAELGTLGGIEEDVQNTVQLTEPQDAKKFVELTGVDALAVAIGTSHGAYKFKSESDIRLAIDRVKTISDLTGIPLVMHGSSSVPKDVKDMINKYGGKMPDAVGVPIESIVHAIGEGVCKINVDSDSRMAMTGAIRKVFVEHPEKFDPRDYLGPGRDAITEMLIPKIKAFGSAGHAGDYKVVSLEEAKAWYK
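40 nM FBPA preincubated 10 min at RT with compound (up to 57.5 uM final), then substrate plus GAPDH/TPI/NAD/arsenate coupling and diaphorase/resazurin added. Fluorescence read after 20 min at RT, 525/598 nm.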
Vaccinia Venus – inhibitors of vaccinia virus (Venus reporter); Vaccinia virus Venus reporter expression, fluorescence; Potency, µM (highest dose often 36.5 µM), usual class: inhibitors; hit rate 0.46% among 330,000; calls by dose curve; tested in A549 cells; note: nearly all actives have a fitted effect of over 30% in size
Numbers stand for hits; i = inactive; ? = inconclusive; nt = no result shown; ! = not active in a repeat; [ ] = dose if it differs, or a comment. Unless noted, calls come from the whole dose curve; as a rule, active = well fitted curve in the direction sought with a large enough effect; inconclusive = small, poorly fitted or top-dose-only effect, or another doubt; inactive = no such curve, though single readings can be large; an effect the other way counts as inactive or inconclusive.

SMILES | HCV inh | FMDV antiviral | VACV mCherry inh | HCMV inh | Giardia FBPA inh | Vaccinia Venus
CCC(C)c1ccc(C2C3=C(Nc4nc(N)[nH]c(=O)c42)c2ccccc2C3=O)cc1 (stereo not given) | 7.9µM | i | nt | -65 | i | nt
COc1cc(Cl)c(C)cc1NC(=O)CCn1cnc2onc(-c3ccc(F)cc3)c2c1=O | nt | i | i | i | nt | i
Cc1ccc(OCCNc2ccc(S(=O)(=O)N3CCCC3)cn2)cc1 | i | i | i | i | nt | i
Cc1nn(-c2ccccc2)c2nc(N)c(C#N)c(-c3ccc(O)c(O)c3)c12 | 11µM | i | ? | -62 | i | ?
O=C(N/N=C/c1c(O)ccc2ccccc12)c1ccc[n+](CCO)c1 | i | i | i | i | i | i
COc1ccc(NS(=O)(=O)c2ccc3oc(Nc4ccc5c(c4)OCCO5)nc3c2)cc1 | 4µM | i | nt | -85 | i | ?
Cn1ccc2c(-c3ccc(C(=O)O)cc3)cc3c(c21)C1CCC3O1 (stereo not given) | nt | i | i | i | nt | i
Clc1ccc(CSc2nnc(-c3ccc4c(c3)OCO4)o2)cc1 | i | i | nt | i | i | i
Cc1ccc(OCC(=O)c2cc(C)n(C)c2C)c([N+](=O)[O-])n1 | i | i | i | -71 | i | i
CCc1ccc(C2=NNC(=Nc3cccc(S(=O)(=O)N(C)C)c3)SC2)cc1 | 4.47µM | i | ? | -98.6 | i | ?
O=C(c1ccc(S(=O)(=O)NCc2ccco2)cc1)N1CCN(Cc2ccccc2)CC1 | ? | i | i | i | i | i
CN1CCc2nc3sc(C(=O)Nc4ccccc4C(F)(F)F)c(N)c3cc2C1 | nt | i | i | i | nt | i
CC(C)COc1cccc(-c2cc(C(=O)N/N=C/c3ccncc3)c3ccccc3n2)c1 | ? | i | ? | ? | nt | i
N#Cc1ccc(-c2ccc(OCC(=O)NCC(=O)Nc3ccc(F)c(F)c3F)cc2)cc1 | i | i | i | -60.0 | i | i
Cc1cccc(C(=O)N[C@H](C(=O)Nc2nc3ccccc3[nH]2)C(C)C)c1 | i | i | nt | -81.4 | i | nt
Cc1nn2c(CN(C(=O)COc3ccccc3)c3ccccc3)nnc2c2ccccc12 | i | i | i | -68 | i | i
Cc1ccc(C(=O)N(Cc2cc3cccc(C)c3nc2N2CCC(O)CC2)C2CC2)cc1 | nt | i | i | nt | nt | i
COc1cc(CC2COC(=O)C2(O)Cc2ccc(O)c(OC)c2)ccc1O (stereo not given) | ? | ? | i | ? | i | i
Cc1cccc(C(=O)c2cn[nH]c2-c2ccc(C)cc2O)c1 | i | i | i | i | i | i
COC(C/C=C/C(=O)COCc1ccccc1)OC | i | i | i | i | i | i
C=CCn1cc(CN2CCC(C(=O)Nc3cccc(-c4cccc(Cl)c4)c3)CC2)c(C)n1 | 5µM | ? | nt | i | i | nt
COCCCNC(=O)CSc1nc(-c2ccc(OC)cc2)[nH]c1-c1ccc(OC)cc1 | nt | i | i | -112 | nt | i
O=C(COc1ccccc1C(=O)OCC(=O)Nc1cccc2ccccc12)Nc1ccc(Br)cc1 | nt | nt | i | nt | nt | i
O=C(Cn1c(=O)nc(-c2ccccc2)c2cc(Cl)ccc21)NCc1ccccc1 | nt | 14.1µM | ? | ? | nt | ?
COC(=O)c1c(NC(=O)CSc2ncnc3ccccc23)sc(C)c1C | 18µM | i | i | i | nt | i
SMILES | HCV inh | FMDV antiviral | VACV mCherry inh | HCMV inh | Giardia FBPA inh | Vaccinia Venus
CCN(c1ccccc1)S(=O)(=O)c1nnc(NC(=O)C(C)Oc2ccccc2)s1 (stereo not given) | nt | i | i | i | nt | i
CC(C)NS(=O)(=O)c1cc(C(F)(F)F)ccc1/C=C/C(=O)O | nt | nt | i | nt | nt | i
CC12C(=O)N(c3ccc(OC(=O)c4ccco4)cc3)C(=O)C1C1c3ccccc3C2c2ccccc21 (stereo not given) | i | ? | i | i | i | i
Cc1ccc(N(Cc2ccccc2)C(=O)c2cc(S(=O)(=O)N3CCOCC3)ccc2N2CCCC2)cc1 | ? | i | i | -61 | nt | i
COc1cc(C2C3=C(Nc4nc(N)[nH]c(=O)c42)c2ccccc2C3=O)ccc1O (stereo not given) | i | i | i | i | i | i
CCOC(=O)c1c(C(F)(F)F)cc(-c2ccc(F)cc2)nc1C | i | i | i | i | i | i
CCOC(=O)COn1c(=O)c(-c2ccc(OC)cc2)[n+]([O-])c2ccccc21 | i | i | i | -61 | i | i
O=C(NCc1ccc(F)cc1)c1cc2cccc3c2n1CCS3 | nt | i | i | -70 | nt | i
Cc1ncc(CN2CCC(C(=O)Nc3ccc(Oc4cccnc4)cc3)CC2)cn1 | i | i | i | i | i | i
CCN1C(=O)C(CC(=O)Nc2ccc(OC)cc2)N(CCCN2CCN(c3ccc(OC)cc3)CC2)C1=S (stereo not given) | 11µM | i | 10µM | i | i | ?
COc1ccccc1N(C)S(=O)(=O)c1ccc(C(=O)Nc2cccc(Br)c2)cc1 | 13µM | ? | i | i | nt | i
Cc1cc(C)n(C(=O)COc2ccccc2[N+](=O)[O-])n1 | i | i | i | i | i | i
CC1Sc2n(c3ccccc3[n+]2C)N=C1c1ccccc1 (stereo not given) | i | ? | i | -96.6 | i | i
CC1CCc2cc(F)ccc2N1C(=O)CSc1nnc2c(n1)[nH]c1ccccc12 (stereo not given) | ? | ? | i | -76 | i | i
COc1ccc(C=NNC(=O)CCCC(=O)NN=Cc2ccc(OC)c(O)c2)cc1O | i | i | i | -68.8 | nt | i
COc1ccc(C(O)(CCC(C)C)C(CN2CCOCC2)c2ccc(Cl)cc2)cc1 (stereo not given) | ? | i | i | ? | i | i
CCOc1ccc(C2C(C(=O)OC)=C(C)NC3=C2C(=O)c2ccccc23)cc1OC (stereo not given) | nt | i | i | i | nt | i
COC(=O)C(=Cc1ccccc1[N+](=O)[O-])C(=O)OC | ? | 15.8µM | nt | -95.9 | i | nt
COc1ccc(CCc2c[nH]c(=O)c3cncnc23)cc1OC | nt | nt | i | nt | nt | i
CN1CCN(CCCN2c3ccccc3Sc3ccc(C(F)(F)F)cc32)CC1 | 14.1µM! | ? | ? | -79.4! | i | ?
CCn1nc(NC(=O)c2cccnc2)c2cc3ccccc3nc21 | i | ? | nt | i | i | nt
N#C/C(=C\c1ccco1)C(=O)Nn1cnnc1 | i | i | i | i | i | i
C[n+]1c(-c2ccccc2)sc2ccccc21 | i | i | nt | i | i | nt
COc1ccc(/C=C/C(=O)OCC(=O)c2ccc3c(c2)NC(=O)CO3)c(OC)c1 | 11µM | i | i | ? | i | i
COc1ccc(/C=C2\SC(=S)N(NC(=O)c3ccncc3)C2=O)cc1OC | nt | nt | nt | nt | i | nt
O=C1C(=Cc2cccc(O)c2O)SC(=S)N1CCCN1CCOCC1 | nt | i | ? | -97.5 | nt | ?
Brc1ccc2ncnc(Nc3ccc(N4CCOCC4)cc3)c2c1 | ? | ? | ? | -82.2 | i | ?
COc1cccc(-c2sc3ccccc3c2-c2ccc(OCCN(C)C)cc2)c1 | 11µM | ? | 14µM | i | nt | ?
O=C(c1ccc2c(=O)n(-c3ccccc3)c(=S)[nH]c2c1)N1CCCCC1 | ? | ? | i | -92.4 | i | i
Cc1ccc2oc(=O)n(CCCOc3ccc(Cl)cc3)c2c1 | nt | i | i | i | nt | i
